Screening results: PubChem, National Center for Advancing Translational Sciences (NCATS)
HT1080-NT tox – kills 2HG-producing HT-1080-NT fibrosarcoma cells; Potency, µM (top dose mostly 46.1 µM), inactives show top-dose activity, negative = less viability, most hits filed as cytotoxic; HT-1080-NT fibrosarcoma viability, CellTiter-Glo ATP luminescence, 48 h; 1.6% of 360,000 active; AID 686970;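 note: NT is the 2HG producing partner of a matched IDH1 knockdown line; 0% = DMSO-treated cells and -100% = media-only wells without cells; nearly all actives have a fitted effect of over 55% in size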
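Toxicity toward the 2HG-producing NT line was scored as %Activity, normalised to DMSO and no-cell wells, from CellTiter-Glo luminescence after 48 hours' treatment.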
KB-3-1 tox – KB-3-1 parental cell cytotoxicity; 1.4% of 400,000 active; Potency, µM (highest dose often 46.1 µM), actives largely listed as cytotoxic; KB-3-1 viability, CellTiter-Glo ATP luminescence, 72 h; AID 1347075; note: nearly all actives have a fitted effect of over 60% in size
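Using CellTiter-Glo luminescence, growth of non-resistant KB-3-1 adenocarcinoma cells is assessed 72 h after pin-tool compound addition at 37 °C. Normalized responses across the concentration series yield fitted curves.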
KB-V1 MDR tox – kills drug-selected multidrug resistant KB-V1 cells; KB-V1 MDR cells viability, CellTiter-Glo, 72 h; 3.4% of 400,000 active; Potency, µM (doses to about 46.1 µM), usual class: cytotoxic; note: nearly all actives have a fitted effect of over 60% in size
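Potencies derive from concentration-effect curves fitted to normalized luminescence (CellTiter-Glo) of KB-V1 cells treated for 72 h at 37 degrees C in phenol-red-free DMEM containing 10% FBS.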
DT40 TDP1 CPT – DT40-hTDP1 cell growth loss with CPT | chicken DT40 Tdp1-/-;hTDP1 cells + 20 nM CPT, ATP luminescence, 48 h | Potency, µM (doses to about 46.2 µM), for inactives: at the highest dose activity change, negative = growth inhibition, usual class: inhibitors | 12% of 420,000 active | AID 686979; note: nearly all actives have a fitted effect of over 55% in size
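Cell growth measured by CellTiter-Glo luminescence after a minimum 48 h, 37 C compound exposure with 20 nM CPT in Tdp1-knockout DT40 cells stably expressing hTDP1, seeded 400/well; qHTS titration format.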
HT1080 IDH1KD tx – kills HT-1080 cells with IDH1 knockdown. 2% of 360,000 active. HT-1080 IDH1 knockdown viability, ATP luminescence, 48 h. AID 686971. Potency, µM (top dose mostly 46.1 µM), for inactives: at the highest dose activity, negative = toxicity, usual class: cytotoxic;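 note: 0% = DMSO wells and -100% = cell-free medium wells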
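CellTiter-Glo luminescence after 48 h compound exposure at 37 degrees C of IDH1-knockdown HT-1080 cells in 5% FBS RPMI. %Activity scaled between DMSO wells and cell-free media wells, with curves fitted and assigned curve classes.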
TDP1 cell noCPT – qHTS for Inhibitors of human tyrosyl-DNA phosphodiesterase 1 (TDP1): qHTS in cells in absence of CPT; Potency, µM (series often up to 46.2 µM), without a hit: top-dose activity change, negative = growth inhibition, hits mostly inhibitors; AID 686978, 2013; 15% of 420,000 active; DT40 Tdp1-/- hTDP1 cells, no CPT, ATP luminescence, 48 h; note: nearly all actives have a fitted effect of over 55% in size
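Seeded 400 DT40-hTDP1 cells/well (vehicle DMSO, no 20 nM CPT); pinned compounds; ≥48 hr at 37 °C; CellTiter-Glo luminescence as viability measure.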
Active calls of the source: *; i = inactive; ? = inconclusive; . = no result shown; ! = not confirmed by another sample; [ ] = dose if it differs, or a comment. An excerpt weighted towards active compounds, which were near 19% of everything screened. Calls come from the whole dose curve; as a rule, active = well fitted curve in the direction sought with a large enough effect; inconclusive = small, poorly fitted or top-dose-only effect, or another doubt; inactive = no such curve, though single readings can be large; an effect the other way counts as inactive or inconclusive. Unless noted, % is set by controls: 0 for no effect and ±100 for the full control effect; potency is the fitted concentration of half-maximal effect.

SMILES	HT1080-NT tox	KB-3-1 tox	KB-V1 MDR tox	DT40 TDP1 CPT	HT1080 IDH1KD tx	TDP1 cell noCPT
O=C(NCc1cccs1)C1CCN(C(=O)N2CCOc3ccc(Cl)cc32)CC1	.	i	i	?	.	?
Cc1ccc(-n2c3nc(=O)n(C)c(=O)c-3cc3c(Cl)cccc32)c(C)c1	.	i	i	-14.5%	.	?
COc1ccc([C@@H](OC)[C@@]2(Cc3ccc(O)cc3)N=C(N)N(C)C2=O)cc1	-4.3%	i	i	?	5.5%	?
COc1ccc2c(c1)[nH]c1c(=O)n(/N=C/c3ccc(OC)c(CN4CCCC4)c3)cnc12	-24.4%	i	i	?	-23.7%	?
CC1(C)Cc2c(c(N3CCOCC3)nc3snc(NC(=O)c4ccccc4)c23)CO1	-0.8%	i	i	-14.4%	7.5%	-14.9%
CCc1ccc(N(CC)C(=O)c2cn(C)c(=O)c3cc(OC)c(OC)cc23)cc1	.	i	i	?	.	?
C=CCN1C(=O)C(C)NC1=S (stereo not given)	11.7%	i	i	15.4%	9.0%	-5.6%
Cc1nn2c(N3CCOCC3)cc(C(C)(C)C)nc2c1-c1ccccc1	-1.7%	i	i	?	10.9%	?
COc1ccc(OCCCC(=O)N(C)CC(=O)Nc2c(C)cccc2C)cc1	-3.1%	i	i	-11.2%	-1.0%	-6.0%
O=C(NCC(=O)N(c1ccc2c(c1)OCO2)C(C(=O)NC1CCCC1)c1ccncc1)c1ccco1 (stereo not given)	0.6%	?	i	23.1µM*	-5.8%	23.1µM*
COc1cccc(C(O)c2ncc(-c3cccc(F)c3)[nH]2)c1 (stereo not given)	-1.0%	i	i	?	17.1%	-25.5%
O=C(/C=C(\O)c1ccccc1)c1ccccc1O	.	.	.	16.4µM*	.	8.2µM*
CNC(=O)/C(C#N)=C/c1c(N2CCN(c3ccccc3)CC2)nc2c(C)cccn2c1=O	4.3%	i	i	?	1.7%	14.6µM*
COc1cc(OC)cc(C(=O)NC(=S)N(Cc2ccccc2)C(C)C)c1	-13.5%	?	?	?	-16.1%	?
COc1ccc(CN2CCOc3ccc(CN4CCCCC4CO)cc3C2)c(OC)c1 (stereo not given)	.	.	.	3.8%[9.04 µM]	.	?
O=S1(=O)N=C(N/N=C/c2ccccn2)c2ccccc21	-21.5%	i	?	?	?	?
CS(=O)(=O)N1CCCCC1c1cc(C(=O)Nc2cccc3c2CCCC3)no1 (stereo not given)	15.2%	i	i	14.6µM*	3.7%	9.2µM*
O=C1CN(C(=O)COc2ccc(Cl)c(Cl)c2)c2ccccc2N1	1.0%	i	i	-10.3%	-3.6%	-20.5%
Clc1cccc(-c2nnc(SC/C=C/c3ccccc3)n2Cc2ccco2)c1	?	?	?	20.6µM*	?	?
CC(=O)Oc1ccc(-c2nc(-c3ccccc3)no2)cc1	.	?	i	?	.	?
CSC1=N/C(=C\c2ccc(Cl)cc2)C(=O)N1N(C)C	-1.6%	i	i	?	-17.0%	23.1µM*
Clc1ccccc1CSc1nncn1NC/C=C/c1ccccc1	-1.9%	i	20.6µM*	?	-9.9%	?
CC1N(C(=O)N2CCOCC2)CCN1S(=O)(=O)c1cccc(C(F)(F)F)c1 (stereo not given)	1.8%	i	i	7.4%	-1.9%	-2.3%
COc1ccc(C(=O)NC(=S)NNC(=O)c2ccc(NC(=O)C(C)C)cc2)cc1	-9.7%	?	2.59µM*	16.4µM*	-14.7%	14.6µM*
CN(C)c1ccc(N=Nc2ccccc2C(=O)OCC(=O)N2CCCCCC2)cc1	-15.9%	?	3.26µM*	?	-19.4%	?
SMILES	HT1080-NT tox	KB-3-1 tox	KB-V1 MDR tox	DT40 TDP1 CPT	HT1080 IDH1KD tx	TDP1 cell noCPT
c1ccc(Nc2nc(NCc3ccco3)nc3nccnc23)cc1	18.0%	.	.	-2.7%	16.9%	-25.6%
O=C(NCCc1nnc2n1CCN(Cc1ccc3c(c1)CCO3)CC2)c1ccco1	.	.	.	-5.2%	.	-8.3%
Cc1ccc(C(=O)NN2C(=O)c3ccc(S(=O)(=O)c4ccc(C(=O)O)cc4)cc3C2=O)cc1	14.4%	i	i	18.4µM*	11.5%	?
Cc1nc(SCC(=O)N2CCCC2=O)nc(C)c1C	-2.3%	i	i	-0.3%	-2.1%	-3.8%
CN(C)CCCN1c2ccccc2Sc2ccccc21	?	i	?	16.4µM*	?	18.4µM*!
COc1ccc(C2(C)C(C#N)C(=O)NC(=O)C2C#N)cc1 (stereo not given)	22.0%	i	i	-57.7%	25.3%	2.31µM*
COc1ccc(CCNC(=O)c2cc3c(s2)-c2ccccc2OC3)cc1OC	.	i	i	?	.	11.6µM*
CCNC(=O)NC(=O)CSc1ccc(S(=O)(=O)N(C)C2CCCCC2)cn1	-9.0%	i	20.6µM*	?	-0.3%	-10.4%
Cc1ccc(NC(=S)N(Cc2cccs2)Cc2cc3cc(C)cc(C)c3[nH]c2=O)cc1	5.7%	i	i	?	5.7%	?
O=C(N=NC(=O)c1ccc2c(O)n(CC3CCCO3)c(O)c2c1)c1cccnc1 (stereo not given)	1.9%	i	i	11.6%	12.2%	2.9%
O=C(N/N=C/c1cn(-c2ccccc2)nc1-c1cc2ccccc2o1)c1c[nH]c2ccccc12	-23.5%	i	i	?	-22.8%	4.61µM*
CCCN1CNc2c(c(=O)[nH]c(=S)n2CCc2ccc(OC)cc2)C1	-0.2%	.	.	6.8%	18.9%	-18.1%
O=C(NCCc1ccccc1)C(=O)N/N=C/c1ccc2c(c1)OCO2	-6.7%	?	i	23.1µM*	-2.8%	20.6µM*
